tested on: T1, TRKC
T1 construct: gene NTRK3
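Note: kd values determined as follow-up on hits from a single-replicate KINOMEscan panel screen.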

Row | Compound | Kd [nM]
1 | CC(=O)c1cccc(NC(=O)NC2CCN(c3ccnc(Nc4ccc(F)cc4)n3)C2)c1 (centres unmarked) [GSK1379710] | 94
2 | COC(=O)c1cccc(NC(=O)NC2CCN(c3ccnc(Nc4ccc(OC)cc4)n3)C2)c1 (centres unmarked) [GSK1379746] | 1000
3 | COC(=O)c1cccc(NC(=O)NC2CCN(c3ccnc(Nc4ccc(F)cc4)n3)C2)c1 (centres unmarked) [GSK1379725] | 340

tested on: T2, VPS34
T2 construct: gene PIK3C3

Row | Compound | Kd [nM]
4 | O=c1cc(N2CCOCC2)nc2n(Cc3cccc(Cl)c3Cl)c3ccccc3n12 [GSK2299009] | 470
5 | Cc1c(Cn2c3ccccc3n3c(=O)cc(N4CCOCC4)nc23)cccc1C(F)(F)F [GSK2306394] | > 10000
6 | Cc1ccccc1Cn1ccn2c(=O)cc(N3CCOCC3)nc12 [GSK2269905] | 180
7 | O=c1cc(N2CCOCC2)nc2n(Cc3ccccc3F)ccn12 [GSK2297428] | 68
8 | O=C1NC(=O)C(c2ccc(Cl)cc2)=C1Nc1cccc(Cl)c1 [SB-317651] | 300
